PBM binding z-score data for 40 sequences are collected here from the supplement of paper PMC6555819.

The test system of this test is VDR:RXRa (NR concentration 270 nM, RXRa partner concentration 90 nM). Description: PBM binding z-score (relative to random genomic background probes); higher = stronger binding; sequences stand for … in GC…GCGATTGACAGCGTAGAATGAAGG
The protocol:
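Protein-binding microarray (Agilent 4x180K custom design, double-stranded 60-nt probes: 5' GC cap, 34-nt variable region, 24-nt constant primer region; full probe sequence given). Purified or IVT nuclear receptor:RXRα heterodimers (3:1 NR:RXRα, mostly 270:90 nM) or homodimers were incubated for 1 h in PBS with 2% milk and no ligand, then detected with Alexa488 antibodies. Fluorescence from o1-orientation probes (~5 replicates averaged) was converted to z-scores against 500 random hg19 background probes. Variable regions are seed direct-repeat (DR0–DR5) sites, all their single-nucleotide variants and half-site ablations.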
As for CTCGAAAGGTCGTGCTCAGGTTAGTATACCAAAC, the PBM binding z-score was found to be 3.79.

Sequence AGAATGAGGTTATACGTAGATCAGTGAAGAAAGT had a PBM binding z-score of 1.31.

CCAGACGGGTGAAAGGTAACTCAGTCTGGTACGC yielded a PBM binding z-score of 0.319.

As to CCTATTAGATGACCATAAGGGCAACCGAAGCTCG, the PBM binding z-score stood at 0.352.

TCATATAGGTAAATGGTAGGTGAAAGTCCGATCT displayed a PBM binding z-score of 1.16.

For CAAACTAGGTCACGAAAGGTCAAGGTCGAATGAC, the PBM binding z-score amounted to 6.61.

As to TGAATGAGGTTATAAGATAAGGGAACGTTGCAAA, the PBM binding z-score was 0.811.

Take CCGAGTAGATTATGGGGCATTCAGGCAACGGTGA: the PBM binding z-score was -0.214.

The sequence TCGGCTAGGTCAGTTGGTCAGCTAACGAGCTGCC returned a PBM binding z-score of 0.16.

As to ATAGGTAGGTTAGCTGGGGTCATTCAGACTAGGC, the PBM binding z-score is 6.28.

TCTGCTAGGTCAATGATGGTCAGCTAATCTGCTA had a PBM binding z-score of 1.32.

Consider AGAATGAGGTAATACGTAGATCAGGGAAGAAAGT, for which the PBM binding z-score was -0.148.

In turn, ATATGTAGGTTACATCCGGGTCGTTCAGGCTATG came in with a PBM binding z-score of 2.52.

AGAAAGAGGTTATACGTAGATCAGGGAAGAAAGT: the PBM binding z-score worked out at 1.4.

Regarding TAGCCTAGGTCGTGCGGGCCAGTATAGTGTCGGC, the PBM binding z-score was determined as 0.148.

Turning to TCTCGGAGGACACGAAAGGTCAGAGATCGACATC, the PBM binding z-score was determined as 3.42.

Regarding TAGCCTAGGTCATTCAGGGGCCAGTTTAGAAAGC, the PBM binding z-score was 3.16.

CCAGACAGGTAAAAGGTAACTCAGTCTGGTACGC returned a PBM binding z-score of 0.318.

Consider ATCGAAAGGTAGAGGTGAGTATAGAGAAAGGGAA, for which the PBM binding z-score was 0.0851.

TAGCCTAGGTCATGGGGCAGTATACCACGCGAAC showed a PBM binding z-score of 2.45.

Sequence ATATGTAGGTTAAGGGTAATTCAGGTTGGTTCGC had a PBM binding z-score of 1.61.

On to CAAACTAGCTCAAAGGTCAAAGTCGAGCCAACCA, for which the PBM binding z-score stood at 4.72.

In turn, CAAACTAGGTTAAAGGTCAAAGTCGAGCCAACCA returned a PBM binding z-score of 5.47.

Regarding GCTAGCAGGCCATTTGGGTCACTGAATGACGGGC, the PBM binding z-score is 0.821.

For CGTCAAAGTTCAACTAAGGTAAGGTAAAGCACGC, the PBM binding z-score amounted to 4.17.

As to CCTAGCAGGCCAATCTGGGTCACCCAAGGCTTGA, the PBM binding z-score came to 0.707.

In turn, CTCGAAAGGTCGTGCTCACGTGAGTATACCAAAC came in with a PBM binding z-score of 3.23.

As for ACTTACGGGTTAACGAGGTTATAGCACGCGTATA, the PBM binding z-score is 6.31.

In turn, CCGACTGGGGCACAAAGGTTACCATACCATCCGG came in with a PBM binding z-score of 1.73.

In turn, TCATATAGGTAATAGAGGTGAAAGTCGGCATCTA came in with a PBM binding z-score of 2.08.

In turn, GCAACGAGGGCAAGTTGATAGCAGAGTTTGATGG showed a PBM binding z-score of 0.955.

As for CTCGAAAGGTCGGTTGAAGTGAGTATACGGATAA, the PBM binding z-score stood at 1.23.

On to GCGACTGGAGCATCAGCAGGTTACCATAACTTAA, for which the PBM binding z-score was -0.345.

The sequence CCGACCGGGGCAAAGGTTACCATACTCAGTACGA registered a PBM binding z-score of 2.06.

Take TCATATAGGTAATACAGGTGAAAGGCGGCATCTA: the PBM binding z-score is 1.17.

In turn, GCTGGTAGGTCAGGTTGGTCAGCTAACGGGTACG had a PBM binding z-score of 1.04.

For ACTCGGAGGACAAAGGGCAGAGCTACGCCAGTGA, the PBM binding z-score is -0.214.

CCTCGGAGGACGACAGGAGGTCAGAGCTGCCAGA showed a PBM binding z-score of 1.44.

The sequence TCTAGTAGATCAGCAGGTTAAGAAAGCTGGCCAA had a PBM binding z-score of 0.524.

GCGACTGGTGCATCAGCAGGTTACCATAACTTAA came in with a PBM binding z-score of -0.435.
